Results as given in PubChem BioAssay AID1259343 (VanderVen Lab, College of Veterinary Medicine, Cornell …, 2017).
Out of some 6,200 compounds screened, about 2,900 (47%) were called active. No stated cut-off is given here; in the data, active means inhibition above about 50%; inactive means the rest. The set was probably picked from earlier hits. The list shows a part of the results.

Test: Mycobacterium tuberculosis growth inhibition, primary screen (AID 1259343)
Details: inhibition: at 10 µM, active compounds read high; outcome: 10 uM
With `CC(OC(=O)c1cc(Cl)c(O)c(Cl)c1)c1ccc(F)cc1` (stereo unspecified) the inhibition was 45.8% (inactive).
With `CC(OC(=O)c1ccc(OCC2CCCO2)cc1)C(=O)Nc1nc(-c2ccc(F)c(F)c2)cs1` (stereo unspecified) the inhibition was 100% (active).
In the case of `CC1(C)OCC(CN2C(=O)c3ccccc3NC2c2c[nH]c3cnc(OCc4ccccc4)cc23)O1` (stereo unspecified), the inhibition is reported as 32.8% (inactive).
With `Cc1ccsc1C=NNc1ncnc2sc(C)c(C)c12` the inhibition was 66.9% (active).
In the case of `O=C(Nc1cc(F)ccc1F)c1ccc(NC(=O)C2CC2)s1`, the inhibition is reported as 23.9% (inactive).
With `Nc1[nH]n(-c2ccccc2)c(=O)c1N=Nc1ccc2ncsc2c1` the inhibition was -3.23% (inactive).
With `Cn1c(=S)[nH]c2scc(-c3cccs3)c2c1=O` the inhibition was -21.9% (inactive).
For `Cc1cccc(COc2ccc3c(C4CC4)noc3n2)c1`, the inhibition was 56% (active).
For `CCCCN1CCC(COC(=O)c2cc(Cl)c(N)c3c2OCCO3)CC1`, the inhibition was 98.9% (active).
With `Cc1cccc(-c2ccc(CNC(=O)c3ccc(=O)n(C)n3)cc2)c1` the inhibition was 55.3% (active).
In the case of `O=S(=O)(Nc1nc2ccccc2nc1Nc1ccccc1)c1ccc(Br)s1`, the inhibition is reported as 80.6% (active).
In the case of `O=C(NC1CCCCC1)c1c(O)nc2ccccn2c1=O`, the inhibition is reported as 42.4% (inactive).
With `Cc1ccc(C(=O)NCCN(C)c2ccccc2)c(C)c1` the inhibition was 35.9% (inactive).
With `CC(C)=CCC1=C(O)c2ccccc2C(=O)C1=O` the inhibition was 101% (active).
In the case of `COc1cccc(C=CC(=O)c2ccc(N3CCCC3=O)cc2)c1OC`, the inhibition is reported as 40% (inactive).
For `CC(C)c1nc(Cn2ccnc2-c2ccc(C3CCCCO3)s2)no1` (stereo unspecified), the inhibition was -7.76% (inactive).
In the case of `O=[N+]([O-])c1ccc(Sc2ccc([N+](=O)[O-])cc2)cc1`, the inhibition is reported as 57.3% (active).
With `CC(C)(C)c1ccc(COc2ccccc2C(N)=O)cc1` the inhibition was 30.2% (inactive).
In the case of `CC(C)CN(CC(=O)Nc1cc(C(C)(C)C)nn1-c1ccc(Cl)c(Cl)c1)C(=O)Nc1ccc(C(F)(F)F)cc1`, the inhibition is reported as 38.3% (inactive).
For `CCOC(=O)NC(=O)COC(=O)C1(Cc2ccccc2)CCCCC1`, the inhibition was 51.4% (active).
In the case of `O=c1c(Oc2ccc(F)cc2)coc2cc(O)ccc12`, the inhibition is reported as 103% (active).
For `O=C(Nc1nc(-c2nc3ccccc3s2)cs1)c1ccc([N+](=O)[O-])o1`, the inhibition was -46.3% (inactive).
For `FC(F)(F)c1ccccc1CCNc1nncc(-c2ccccc2)n1`, the inhibition was -20% (inactive).
In the case of `Cc1c(C(=O)NCc2ccc(C(F)(F)F)cc2)sc(=O)n1Cc1ccc(F)cc1`, the inhibition is reported as 20.5% (inactive).
In the case of `CC(C)COc1ccc(NC(=O)C2CC2c2cnn(C)c2)cc1Cl` (stereo unspecified), the inhibition is reported as -6.2% (inactive).
In the case of `CCS(=O)(=O)N1CCc2cc(-c3csc(-c4ccc(O)cc4)n3)ccc21`, the inhibition is reported as 11.5% (inactive).
In the case of `Cc1[nH]c2ccccc2c1C(c1cccnc1)c1c(C)[nH]c2ccccc12`, the inhibition is reported as 45.9% (inactive).
With `O=C(NCc1ccc(OC(F)F)cc1)c1ccc(Cl)cc1` the inhibition was 85.9% (active).
With `NCC(=O)Nc1ccc(-n2nc(C(F)(F)F)cc2-c2ccc3c(ccc4ccccc43)c2)cc1` the inhibition was 73.5% (active).
For `CCOCCC1(C(=O)Nc2ccc(CC)cc2)CCC1`, the inhibition was 75.8% (active).
In the case of `COCCNc1c2c(nc3c(-c4ccccc4)c(C)nn13)CCCC2`, the inhibition is reported as 25.2% (inactive).
With `Cc1cc(NC(=O)CNCCN2CCCOC2=O)ccc1Cl` the inhibition was 77.5% (active).
For `COc1cc(C2=NC(=CC3=Cc4ccccc4OC3)C(=O)O2)cc(OC)c1OC`, the inhibition was “inactive”.
For `COc1ccccc1OCCCCOc1ccccc1Cl`, the inhibition was 67.2% (active).
With `Fc1cccc(-n2[nH]nnc2=S)c1` the inhibition was 90.8% (active).
In the case of `C=CCn1c(SCc2c(C)noc2C)nc2sc(C)c(C)c2c1=O`, the inhibition is reported as 30.8% (inactive).
With `Cc1ccc(C2=CC(c3ccc(Cl)cc3)n3nnnc3N2)cc1` (stereo unspecified) the inhibition was 102% (active).
For `COc1cccc(C(=O)Nc2ccc(Oc3ccc(F)cc3)nc2)c1OC`, the inhibition was 45% (inactive).
For `CCc1ccc(S(=O)(=O)NCCOc2ccc(-c3ccc(F)cc3)nn2)s1`, the inhibition was 92.4% (active).
With `CSc1nc2c(c(=O)n(C)c(=O)n2C)n1CCCc1ccccc1` the inhibition was 28.2% (inactive).
With `Cc1ccc(C2=NC(=Cc3ccco3)C(=O)O2)cc1C` the inhibition was -7.96% (inactive).
For `CN(C)c1ccc(C(=C2C=CC(=[N+](C)C)C=C2)c2ccc(N(C)C)cc2)cc1`, the inhibition was 59.1% (active).
In the case of `Cc1cccc(OCCCn2c(=O)oc3ccc(C)cc32)c1`, the inhibition is reported as 79.4% (active).
With `Cc1cc(NCCN(C)C)n2nc(C(F)(F)F)c(-c3ccccc3)c2n1` the inhibition was 45% (inactive).
With `CN=c1scc(-c2ccco2)n1N=Cc1cc(Br)c(O)c(OC)c1` the inhibition was 82.5% (active).
For `Cc1ccc(-c2nnc(SCC(=O)NC3CC3)o2)cc1`, the inhibition was -24.4% (inactive).
In the case of `Cc1ccccc1OCC(=O)Nc1ccc(-n2ccnc2)cc1C(F)(F)F`, the inhibition is reported as 8.11% (inactive).
In the case of `COc1ccc(CSc2nnc(SCC(=O)N3CCCCCC3)s2)cc1`, the inhibition is reported as 26.9% (inactive).
For `CN(Cc1ccc(Cl)s1)S(=O)(=O)c1ccc(Cl)cc1`, the inhibition was 73.6% (active).
For `O=C(O)CC[N+](=O)[O-]`, the inhibition was 98.6% (active).
In the case of `C=CCn1c(-c2ccc(Cl)cc2Cl)csc1=Nc1cccc(O)c1`, the inhibition is reported as -10.5% (inactive).
With `O=S(=O)(Nc1nc2ccccc2s1)c1ccc(Cl)s1` the inhibition was 93.7% (active).
With `O=C(C=Cc1cccs1)N1CCN(Cc2nc3ccccc3s2)CC1` the inhibition was 67.3% (active).
With `O=C(NCC1CCCO1)c1ccc(Br)o1` (stereo unspecified) the inhibition was 83.8% (active).
With `O=C(CCC1CCCCC1)Nc1ccc(-n2cccn2)cc1` the inhibition was 37.5% (inactive).
With `c1ccc(-c2nc(-c3ccc4c(c3)OCO4)cs2)cc1` the inhibition was -16.4% (inactive).
For `COc1ccc(Oc2ccc(C(=O)NCCN3CCNC3=O)cc2)cc1`, the inhibition was 73.9% (active).
For `O=C(CCl)Nc1ncc(Cc2ccccc2)s1`, the inhibition was -18.1% (inactive).
For `COc1ccc(C)cc1CCNC(=O)c1ccsc1`, the inhibition was 26.8% (inactive).
With `C=CCNC(=S)Nc1ccc(Cl)cc1F` the inhibition was 35.1% (inactive).
For `O=C(O)c1cc(-c2ccc(Cl)c(Cl)c2)ns1`, the inhibition was 90% (active).
With `CCN1C(=Cc2ccc3cc(C)ccc3[n+]2CC)Sc2ccccc21` the inhibition was 56.1% (active).
For `CCCc1c(C(=O)O)c(C2CC2)nn1-c1ccc(OC)cc1`, the inhibition was 17.7% (inactive).
With `CN(C)c1ccccc1NC(=O)c1ccccc1OC(F)F` the inhibition was 23.1% (inactive).
With `Cc1ccc(CCC2CCN(C(=O)Nc3cccnc3)CC2)cc1` the inhibition was 90.4% (active).
With `Cc1ccc(OCCN(C)c2ccccc2)cn1` the inhibition was -0.64% (inactive).
For `CC(=O)c1cc(CN2CCC(C(=O)Nc3cccc(-c4cccc(F)c4)c3)CC2)cs1`, the inhibition was 91.3% (active).
With `CC(C)c1nc(CS(=O)(=O)c2nc3cc(Cl)ccc3s2)no1` the inhibition was 64.2% (active).
With `Cc1noc(CN(C)C(=O)c2cc(C(C)C)no2)n1` the inhibition was -37.1% (inactive).
With `O=C(Nc1nnc(SCCc2ccccc2)s1)C1CCCCC1` the inhibition was 3.18% (inactive).
For `O=C(NN1CCOCC1)c1ccc(Oc2ccc(F)cc2)cc1`, the inhibition was 89.4% (active).
For `CC(C)N1CCN(Cc2ccc(C#CC(C)(C)O)s2)CC1CCO` (stereo unspecified), the inhibition was 77.8% (active).
With `CC(C)Oc1ccc(CCNC(=O)c2cc(COc3ccc(F)c(F)c3)on2)cc1` the inhibition was “inactive”.
For `O=C(Nc1ccc(Oc2ccccc2F)cc1)C1CCN(C(=O)c2ccncc2)CC1`, the inhibition was 90.8% (active).
In the case of `CCNC(=S)Nc1ccc(NC(=S)NCC)cc1`, the inhibition is reported as 63.7% (active).
In the case of `c1ccc(-c2ccc(-c3nccn3CCn3ccnc3)s2)cc1`, the inhibition is reported as -34.9% (inactive).
For `CSC1(CNc2ccc(Br)cn2)CCOCC1`, the inhibition was 57.5% (active).
In the case of `CCCCc1nnc(-c2cc3ccccc3[nH]2)o1`, the inhibition is reported as 18.4% (inactive).
With `Clc1cc2c(c(CSc3nnc(-c4ccco4)o3)c1)OCOC2` the inhibition was 86.3% (active).
In the case of `Cc1cc(=O)[nH]c(-n2nc(C)cc2NC(=O)c2cccc3ccccc23)n1`, the inhibition is reported as 101% (active).
In the case of `S=c1oc(-c2cccc(Cl)c2)nn1CN1CCC(c2nnc3ccccn23)CC1`, the inhibition is reported as 22.7% (inactive).
For `N#Cc1cccnc1N1CCC(CCc2ccc(O)cc2)CC1`, the inhibition was 93.1% (active).
In the case of `COc1ccc(CC(=O)Nc2cc(C)nn2-c2nc(C)cc(=O)[nH]2)cc1`, the inhibition is reported as 101% (active).
In the case of `O=[N+]([O-])c1ccc(Oc2ccc([N+](=O)[O-])cc2)cc1`, the inhibition is reported as 98.6% (active).
For `CCc1ccc(CNC(=O)c2cc(F)ccc2Br)s1`, the inhibition was 59.5% (active).
In the case of `O=C(O)c1csc(-c2cnn(-c3ccccc3)n2)n1`, the inhibition is reported as 33.6% (inactive).
For `COc1ccc(/C=C/C(=O)NNC(=O)COc2ccc(C)cc2)cc1`, the inhibition was 95.6% (active).
In the case of `CCN(CC)c1ccc(-c2n[nH]c(=S)o2)cc1`, the inhibition is reported as -4.83% (inactive).
For `Nc1nc(-c2ccccc2Cl)co1`, the inhibition was 12% (inactive).
In the case of `c1ccc(C(Cn2cncn2)NCc2cccs2)cc1` (stereo unspecified), the inhibition is reported as -11.6% (inactive).
In the case of `O=c1ccc2ccc(OS(=O)(=O)c3cccs3)cc2o1`, the inhibition is reported as 90.5% (active).
With `Cc1cc(/C=N\O)c(C)n1-c1ccc(-c2ccccc2)cc1` the inhibition was 79.1% (active).
For `Oc1ccc(Br)cc1-c1nc2cnccn2c1NC1CCCC1`, the inhibition was 37.9% (inactive).
In the case of `COc1cc(/C=C/C(=O)Nc2cc(C)nn2-c2nc3c(c(=O)[nH]2)CCC3)cc(OC)c1OC`, the inhibition is reported as 2.27% (inactive).
For `COc1ccc(Br)cc1S(=O)(=O)Oc1ccc2ccccc2c1`, the inhibition was 95.9% (active).
With `CN(C(=O)Nc1nc2ccc(F)cc2s1)C1CCCc2ccccc21` (stereo unspecified) the inhibition was 74.2% (active).
In the case of `O=C(CN1CCN(S(=O)(=O)N2CCCCCC2)CC1)Nc1ccc2ccccc2c1`, the inhibition is reported as 3.56% (inactive).
For `CCOc1ccc(OCCCOc2ccccc2Br)cc1`, the inhibition was 95.2% (active).
In the case of `O=C(Nc1ccc(Oc2ccccc2F)cc1)C1CCN(C(=O)C2=CCCC2)CC1`, the inhibition is reported as 90.8% (active).
For `COCC(C)NC(=O)c1ccc(CSc2ccccc2)o1` (stereo unspecified), the inhibition was -22.4% (inactive).
With `O=[N+]([O-])c1cnc(Nc2ccccc2O)c([N+](=O)[O-])c1` the inhibition was 26.1% (inactive).
With `COc1ccccc1-c1noc(CSc2nnc(-c3ccc4c(c3)OCO4)o2)n1` the inhibition was 99% (active).
For `O=C(NN=Cc1ccc(F)cc1)c1cc(C23CC4CC(CC(C4)C2)C3)[nH]n1`, the inhibition was 10.7% (inactive).
In the case of `O=S(=O)(Nc1ccc(F)c(F)c1F)c1ccc(Cl)cc1F`, the inhibition is reported as 79.2% (active).
In the case of `COc1ccc(C2CC(=O)c3cc([N+](=O)[O-])ccc3O2)cc1` (stereo unspecified), the inhibition is reported as 96.6% (active).
In the case of `CCN=c1scc(-c2ccc(OC(F)F)cc2)n1N=Cc1ccc2c(c1)OCO2`, the inhibition is reported as -4.29% (inactive).
